Source: PubChem BioAssay (NCI)
This is part of a sample that, as a whole, favours compounds with a hit. Of some 83,000 tested, about 20% had one in any assay.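 Plates (96-well) were seeded with cells, treated with compound at one concentration, and incubated for 48 hours before percent growth was determined.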 Activity calls are given as the source filed them. How the source made its calls: active means growth percent below 10; inactive means the rest.

Columns and labels:
Experiment in all cases: NCI-60 one-dose screen, 48 h (100 = growth as untreated, 0 = no growth, -100 = all killed)
Conditions in all cases: 10 µM unless noted
SK-MEL-2 melanoma = tested on: SK-MEL-2 melanoma
SN12C renal = tested on: SN12C renal
UO-31 renal = tested on: UO-31 renal
TK-10 renal = tested on: TK-10 renal
ACHN renal = tested on: ACHN renal
CAKI-1 renal = tested on: CAKI-1 renal
A498 renal = tested on: A498 renal
CCRF-CEM leukemia = tested on: CCRF-CEM leukemia
MOLT-4 leukemia = tested on: MOLT-4 leukemia

Measured: growth

O=C(c1ccc2ncc(-c3nc(NC4CC4)ncc3F)n2c1)N1CCOCC1
active: UO-31 renal -33.4% | ACHN renal 0.254% | CAKI-1 renal 3.25% | A498 renal -30.3%
inactive: SK-MEL-2 melanoma 27.7% | SN12C renal 30.1% | TK-10 renal 41.9% | CCRF-CEM leukemia 19.5% | MOLT-4 leukemia 16%

CC1(C)N=C(N)N=C(N)N1c1cccc(OCCOc2cccc([N+](=O)[O-])c2)c1
inactive: SK-MEL-2 melanoma 39.4% | SN12C renal 28.8% | UO-31 renal 78.4% | TK-10 renal 71.8% | ACHN renal 89.9% | CAKI-1 renal 90.1% | A498 renal 91% | CCRF-CEM leukemia 29.7% | MOLT-4 leukemia 26%

O=C1/C(=C/c2ccc(Oc3ccccc3)cc2)N=C(c2ccccc2)N1CCc1cccs1
inactive: SK-MEL-2 melanoma 75.5% | SN12C renal 91.3% | UO-31 renal 67.6% | TK-10 renal 80.6% | ACHN renal 96.1% | CAKI-1 renal 67.9% | A498 renal 59.7% | CCRF-CEM leukemia 79.1% | MOLT-4 leukemia 62.8%

COc1cc(/C=C/c2cc(/C=C/c3ccc(O)c(OC)c3)n(-c3ccccc3)n2)ccc1O
active: SK-MEL-2 melanoma -48.1% | SN12C renal -3.11% | UO-31 renal -44.6% | TK-10 renal 6.18% | ACHN renal 2.77% | CAKI-1 renal -60.4% | A498 renal -25.2% | CCRF-CEM leukemia -5.12% | MOLT-4 leukemia -39.9%

O=C(O)CCN1CCN(c2cccc(Cl)c2)CC1
inactive: SK-MEL-2 melanoma 107% | SN12C renal 100% | UO-31 renal 106% | TK-10 renal 138% | ACHN renal 94.8% | CAKI-1 renal 87.6% | A498 renal 94.2% | CCRF-CEM leukemia 105% | MOLT-4 leukemia 91.3%

COc1cccc(C2CC(=O)Nc3cc4c(cc32)CCC4)c1OC (stereo unspecified)
inactive: SK-MEL-2 melanoma 36.5% | SN12C renal 77.2% | UO-31 renal 59.7% | TK-10 renal 70.1% | ACHN renal 82.3% | CAKI-1 renal 40.8% | A498 renal 62.9% | MOLT-4 leukemia 14.8%
active: CCRF-CEM leukemia 3.82%

CSc1ccc(OC(C)=O)cc1C
inactive: SK-MEL-2 melanoma 92.7% | SN12C renal 104% | UO-31 renal 77.2% | TK-10 renal 91.1% | ACHN renal 98% | CAKI-1 renal 96.4% | A498 renal 86.3% | CCRF-CEM leukemia 88.5% | MOLT-4 leukemia 89.6%

CCOC(=O)c1cn2c3c(cc(F)cc3c1=O)C(CC)c1ccccc1C2 (stereo unspecified)
inactive: SK-MEL-2 melanoma 96.8% | SN12C renal 96.3% | TK-10 renal 111% | ACHN renal 105% | CAKI-1 renal 102% | A498 renal 89.5% | CCRF-CEM leukemia 74.9% | MOLT-4 leukemia 65.6%
active: UO-31 renal -57.3%

Cc1nn(-c2ccccc2)c2nc3nc4c(c(N)c3c(-c3ccc(Cl)cc3)c12)CCC4
inactive: SK-MEL-2 melanoma 96.8% | SN12C renal 105% | UO-31 renal 75.2% | TK-10 renal 105% | ACHN renal 51.1% | CAKI-1 renal 93.1% | A498 renal 92.4% | CCRF-CEM leukemia 21.7% | MOLT-4 leukemia 90.4%

Cn1c(=O)c(S(=O)(=O)c2ccccc2)cc2ccc3c(cnn3-c3ccc(Cl)cc3)c21
inactive: SK-MEL-2 melanoma 87.2% | SN12C renal 86.6% | UO-31 renal 52.2% | TK-10 renal 81.5% | ACHN renal 58.2% | CAKI-1 renal 82.8% | A498 renal 53.5% | CCRF-CEM leukemia 95.8% | MOLT-4 leukemia 94.8%

COc1ccc(/C=C2\CN(Cc3cn(CCCNc4ccnc5cc(Cl)ccc45)nn3)C/C(=C\c3ccc(OC)c(OC)c3)C2=O)cc1OC
inactive: SK-MEL-2 melanoma 27.7% | UO-31 renal 33.2% | TK-10 renal 14.3% | CAKI-1 renal 31% | A498 renal 23.5%
active: SN12C renal -38% | ACHN renal -38% | CCRF-CEM leukemia -15.2% | MOLT-4 leukemia -13%

O=C1CC(c2ccsc2)c2snc(-c3ccc(Cl)cc3)c2N1 (stereo unspecified)
inactive: SK-MEL-2 melanoma 27.3% | SN12C renal 54% | UO-31 renal 48.4% | TK-10 renal 53.8% | ACHN renal 53% | CAKI-1 renal 26.6% | A498 renal 24.2% | CCRF-CEM leukemia 16.3% | MOLT-4 leukemia 14.5%

CCCCC(=O)N/N=C/c1cc(I)cc(I)c1O
inactive: SK-MEL-2 melanoma 64.3% | SN12C renal 56.3% | UO-31 renal 34.9% | TK-10 renal 49.3% | ACHN renal 23.6% | CAKI-1 renal 21.6% | A498 renal 70.4% | CCRF-CEM leukemia 14.9% | MOLT-4 leukemia 28.2%

O=C1c2[nH]cc(CN[C@@H]3CCCN3)c2C(=O)c2c1c(O)c1ccccc1c2O
active: SK-MEL-2 melanoma -17.3% | SN12C renal -32% | UO-31 renal -31.1% | TK-10 renal -89.3% | ACHN renal -92.8% | CAKI-1 renal -18.4% | CCRF-CEM leukemia -85.6% | MOLT-4 leukemia -84.7%
inactive: A498 renal 38.1%

COc1ccc(/C=C2\CN(Cc3cn(CCCNc4ccnc5cc(Cl)ccc45)nn3)C/C(=C\c3ccc(OC)cc3)C2=O)cc1
active: CCRF-CEM leukemia 1.02%
inactive: SK-MEL-2 melanoma 90.4% | SN12C renal 67% | UO-31 renal 54.7% | TK-10 renal 94.9% | ACHN renal 79.6% | CAKI-1 renal 92.6% | A498 renal 52.9% | MOLT-4 leukemia 32.2%

Brc1ccc(SCN(CSc2ccc(Br)cc2)Cc2ccccc2)cc1
inactive: SK-MEL-2 melanoma 94.6% | SN12C renal 27.3% | UO-31 renal 39% | TK-10 renal 113% | ACHN renal 87.3% | CAKI-1 renal 73% | A498 renal 56.3% | MOLT-4 leukemia 17%
active: CCRF-CEM leukemia 4.88%

Cc1nn2c(-c3nc4ccc(Cl)cc4[nH]3)c(-c3ccc(F)cc3)nc2s1
inactive: SK-MEL-2 melanoma 105% | SN12C renal 106% | UO-31 renal 86.9% | TK-10 renal 97.1% | ACHN renal 102% | CAKI-1 renal 94.8% | A498 renal 76.8% | CCRF-CEM leukemia 72% | MOLT-4 leukemia 72.6%

C=CC[P+](c1ccccc1)(c1ccccc1)c1ccccc1
inactive: SK-MEL-2 melanoma 24.6% | SN12C renal 69.7% | UO-31 renal 99.7% | TK-10 renal 78.7% | ACHN renal 91.2% | CAKI-1 renal 90.9% | A498 renal 81.5% | CCRF-CEM leukemia 59.7% | MOLT-4 leukemia 62.5%

Cc1cc(=O)oc2c1ccc1oc(C(=O)c3ccccc3)c(C)c12
inactive: SK-MEL-2 melanoma 104% | SN12C renal 71% | UO-31 renal 100% | TK-10 renal 113% | ACHN renal 76.9% | CAKI-1 renal 77.1% | A498 renal 82.8% | MOLT-4 leukemia 76.8%

O=S(=O)(Nc1ncccn1)c1ccc(Nc2ccc3nnc(-c4ccncc4)n3n2)cc1
inactive: SK-MEL-2 melanoma 125% | SN12C renal 93.9% | UO-31 renal 81% | TK-10 renal 115% | ACHN renal 98.6% | CAKI-1 renal 99.6% | A498 renal 87.5% | MOLT-4 leukemia 109%

COc1cc(/C=C2\C(=O)N(c3c(Cl)cccc3Cl)c3ccccc32)cc(OC)c1O
active: CAKI-1 renal 7.23% | MOLT-4 leukemia 0.985%
inactive: SK-MEL-2 melanoma 36% | SN12C renal 50% | UO-31 renal 31.7% | TK-10 renal 48.2% | ACHN renal 40.5% | A498 renal 102% | CCRF-CEM leukemia 17.6%

O=C(Nc1ccc(Cl)c(Cl)c1)OCn1ncc2ccc([N+](=O)[O-])cc21
inactive: SK-MEL-2 melanoma 85% | SN12C renal 95.1% | UO-31 renal 45.9% | TK-10 renal 92.9% | ACHN renal 83.5% | CAKI-1 renal 73% | A498 renal 60.1% | CCRF-CEM leukemia 81.8% | MOLT-4 leukemia 70.6%

CC(C)(C)CC(C)(C)N(CSc1ccc(Cl)cc1)CSc1ccc(Cl)cc1
inactive: SK-MEL-2 melanoma 74.4% | SN12C renal 16.6% | UO-31 renal 25.5% | TK-10 renal 76.5% | ACHN renal 63.8% | CAKI-1 renal 24.9%
active: A498 renal -7.24% | CCRF-CEM leukemia -19.8% | MOLT-4 leukemia -34.5%

O/N=C/c1cccs1
inactive: SK-MEL-2 melanoma 116% | SN12C renal 106% | UO-31 renal 89.1% | TK-10 renal 118% | ACHN renal 97% | CAKI-1 renal 91.7% | A498 renal 102% | CCRF-CEM leukemia 101% | MOLT-4 leukemia 85.5%

CCN(C(=O)c1ccc2c3c(cccc13)C=C2)c1ccccc1
inactive: SK-MEL-2 melanoma 84.9% | SN12C renal 94.7% | UO-31 renal 82.9% | TK-10 renal 110% | ACHN renal 100% | CAKI-1 renal 88.7% | A498 renal 90.2% | CCRF-CEM leukemia 104% | MOLT-4 leukemia 88.6%

COc1ncc(F)c(OC)n1
inactive: SK-MEL-2 melanoma 109% | SN12C renal 100% | UO-31 renal 86.9% | TK-10 renal 108% | ACHN renal 100% | CAKI-1 renal 94.5% | A498 renal 110% | CCRF-CEM leukemia 100% | MOLT-4 leukemia 94.7%

Cc1ccc(-c2nnc(COc3ccc(-c4nnc(N)s4)cc3)o2)cc1
inactive: SK-MEL-2 melanoma 104% | SN12C renal 82.2% | UO-31 renal 91.7% | TK-10 renal 106% | ACHN renal 107% | CAKI-1 renal 94.8% | A498 renal 103% | CCRF-CEM leukemia 47.7% | MOLT-4 leukemia 77.6%

COc1ccc(NC(=O)c2ccc3c(c2)nc(-c2ccc(Cl)cc2)n3-c2cc(C(C)(C)C)[nH]n2)cc1
inactive: SK-MEL-2 melanoma 92.7% | SN12C renal 86% | UO-31 renal 62.4% | TK-10 renal 75.8% | ACHN renal 90.1% | CAKI-1 renal 61% | A498 renal 62.2% | MOLT-4 leukemia 55.1%

O=C1/C(=C/c2ccc(F)cc2)CN(Cc2cn(CCNc3ccnc4cc(Cl)ccc34)nn2)C/C1=C\c1ccc(F)cc1
active: SK-MEL-2 melanoma -63.7% | SN12C renal -75% | UO-31 renal -95.8% | TK-10 renal -20.3% | ACHN renal -100% | CAKI-1 renal 1.43% | A498 renal -79.3% | MOLT-4 leukemia -18.4%

Cc1nc2cc(Nc3nc(Nc4ccc(F)cc4)nc(-c4cccs4)n3)ccc2n1Cc1ccccc1
inactive: SK-MEL-2 melanoma 72.9% | SN12C renal 70.3% | UO-31 renal 36.5% | TK-10 renal 62.7% | ACHN renal 45.6% | CAKI-1 renal 70.2% | A498 renal 56% | CCRF-CEM leukemia 27.2% | MOLT-4 leukemia 23.5%
